Results from PubChem BioAssay (NCATS).
Records with an inconclusive call do not appear. Entries that show only a call come without a potency. Active and inactive are the calls of the source. Unless noted, calls follow the shape of the dose curve; as a rule, active = well fitted inhibition curve with a large enough effect; inconclusive = small, poorly fitted or top-dose-only effect; inactive = flat fitted curve, though single readings scatter.

Columns and labels:
[1] = qHTS drug screen for cell cycle checkpoint inhibitors in PARPi-resistant BRCA-mutant ovarian cancer cell lines. (AID 1963452; calls by dose curve); details: PEO1/OlaR viability, CellTiter-Glo luminescence, 96 h, stronger effect = lower value
How it was run: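 PEO1, PEO4 and PEO1/OlaR ovarian cancer cells, 600 per well, exposed 96 h at 37C to a dilution series. Viability read by CellTiter-Glo luminescence, normalized to DMSO and empty wells; activity summarized as Z-AUC.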

[2] = qHTS profiling for inhibitors of Plasmodium falciparum proliferation (AID 504749); also: nearly all actives have a fitted effect of over 60% in size; also: potency is read from the fitted curve at half-maximal effect; details: P. falciparum in erythrocytes, SYBR Green DNA, 72 h
How it was run: (§1)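 In a 72 h erythrocytic culture (37 C, humidified, 5% CO2) at 2.5% hematocrit and 0.3% starting parasitemia, compounds were tested; SYBR Green I in detergent lysis buffer stained parasite DNA overnight.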

3D7 = experiment: as above; details: P. falciparum in erythrocytes, SYBR Green DNA, 72 h; series mostly up to 28.7 µM
How it was run: as §1

7G8 = experiment: as above; details: P. falciparum in erythrocytes, SYBR Green DNA, 72 h; series mostly up to 28.7 µM
How it was run: as §1

AA1029 = experiment: as above; details: P. falciparum in erythrocytes, SYBR Green DNA, 72 h; series mostly up to 28.7 µM
How it was run: as §1

AS120 = experiment: as above; details: P. falciparum in erythrocytes, SYBR Green DNA, 72 h; series mostly up to 28.7 µM
How it was run: as §1

ATS189 = experiment: as above; details: P. falciparum in erythrocytes, SYBR Green DNA, 72 h; series mostly up to 28.7 µM
How it was run: as §1

ATS95 = experiment: as above; details: P. falciparum in erythrocytes, SYBR Green DNA, 72 h; series mostly up to 28.7 µM
How it was run: as §1

C2A = experiment: as above; details: P. falciparum in erythrocytes, SYBR Green DNA, 72 h; series mostly up to 28.7 µM
How it was run: as §1

CP185 = experiment: as above; details: P. falciparum in erythrocytes, SYBR Green DNA, 72 h; series mostly up to 28.7 µM
How it was run: as §1

CP191 = experiment: as above; details: P. falciparum in erythrocytes, SYBR Green DNA, 72 h; series mostly up to 28.7 µM
How it was run: as §1

CP192 = experiment: as above; details: P. falciparum in erythrocytes, SYBR Green DNA, 72 h; series mostly up to 28.7 µM
How it was run: as §1

CP194 = experiment: as above; details: P. falciparum in erythrocytes, SYBR Green DNA, 72 h; series mostly up to 28.7 µM
How it was run: as §1

CP201 = experiment: as above; details: P. falciparum in erythrocytes, SYBR Green DNA, 72 h; series mostly up to 28.7 µM
How it was run: as §1

CP203 = experiment: as above; details: P. falciparum in erythrocytes, SYBR Green DNA, 72 h; series mostly up to 28.7 µM
How it was run: as §1

CP211 = experiment: as above; details: P. falciparum in erythrocytes, SYBR Green DNA, 72 h; series mostly up to 28.7 µM
How it was run: as §1

[3] = qHTS for identification of novel therapeutic agents for treatment of microphthalmiaassociated transcription factor (MiT) renal cell carcinoma (RCC) (AID 1963991); details: CellTiter-Glo, 48 h, stronger effect = lower value
How it was run: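 Three TFE3-fusion RCC lines (UOK109, UOK124, UOK145), 500 cells/well in complete medium, were treated with MIPE 4.0 compounds for 48 hours at 37 C. Viability was by CellTiter-Glo luminescence, normalized to DMSO (100%) and empty wells (0%); curves fitted over 11 concentrations.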

[4] = measured here: PEO1 parental Z-AUC
[5] = at 28.7 µM (top of the series), parasite line A
[6] = at 28.7 µM (top of the series), parasite line B
[7] = TFE3-RCC UOK109 viability, measured here: UOK109 Z-AUC
[8] = TFE3-RCC viability, measured here: UOK124 Z-AUC
[9] = TFE3-RCC viability, measured here: UOK145 Z-AUC
[10] = at 12.8 µM (top of the series), parasite line A
[11] = at 12.8 µM (top of the series), parasite line B

NC(=O)NO
Z-AUC [1]: 1.41 (inactive) | Z-AUC [1, 4]: 1.02 | Z-AUC ([1]; measured here: PEO4 Z-AUC): 0.874 | activity, negative = inhibition [2, 5]: 16% (inactive) | activity, negative = inhibition [2, 6]: 12.9% (inactive) | Potency (3D7): inactive | Potency (7G8): inactive | Potency (AA1029): inactive | Potency (AS120): inactive | Potency (ATS189): inactive | Potency (ATS95): inactive | Potency (C2A): inactive | Potency (CP185): inactive | Potency (CP191): inactive | Potency (CP192): inactive | Potency (CP194): inactive | Potency (CP201): inactive | Potency (CP203): inactive | Potency (CP211): inactive

NCCc1cnc[nH]1
Z-AUC [1]: 0.48 (inactive) | Z-AUC [1, 4]: 0.383 | Z-AUC ([1]; measured here: PEO4 Z-AUC): 0.867 | z-score [3, 7]: -0.102 | z-score [3, 8]: 0.743 | z-score [3, 9]: 0.389 | activity, negative = inhibition [2, 5]: 7.72% (inactive) | activity, negative = inhibition [2, 6]: 10.7% (inactive) | Potency (7G8): inactive | Potency (AA1029): inactive | Potency (AS120): inactive | Potency (ATS189): inactive | Potency (C2A): inactive | Potency (CP185): inactive | Potency (CP191): inactive | Potency (CP192): inactive | Potency (CP194): inactive | Potency (CP201): inactive | Potency (CP203): inactive | Potency (CP211): inactive

COc1ccccc1OCC(O)CN1CCN(CC(=O)Nc2c(C)cccc2C)CC1 (centres undefined)
Z-AUC [1]: -0.161 (inactive) | Z-AUC [1, 4]: 0.571 | Z-AUC ([1]; measured here: PEO4 Z-AUC): 0.54 | z-score [3, 7]: 0.18 | z-score [3, 8]: 0.373 | z-score [3, 9]: -0.0249 | activity, negative = inhibition [2, 5]: 2.52% (inactive) | activity, negative = inhibition [2, 6]: -6.5% (inactive) | Potency (3D7): inactive | Potency (7G8): inactive | Potency (AA1029): inactive | Potency (AS120): inactive | Potency (ATS189): inactive | Potency (ATS95): inactive | Potency (C2A): inactive | Potency (CP185): inactive | Potency (CP191): inactive | Potency (CP192): inactive | Potency (CP194): inactive | Potency (CP201): inactive | Potency (CP211): inactive

O=c1c(-c2ccc(O)cc2)coc2cc(O)cc(O)c12
Z-AUC [1]: 0.848 (inactive) | Z-AUC [1, 4]: 0.793 | Z-AUC ([1]; measured here: PEO4 Z-AUC): -0.435 | activity, negative = inhibition [2, 5]: -2.63% (inactive) | activity, negative = inhibition [2, 6]: -14.6% (inactive) | Potency (3D7): inactive | Potency (7G8): inactive | Potency (AA1029): inactive | Potency (AS120): inactive | Potency (ATS189): inactive | Potency (ATS95): inactive | Potency (C2A): inactive | Potency (CP185): inactive | Potency (CP191): inactive | Potency (CP192): inactive | Potency (CP194): inactive | Potency (CP201): inactive | Potency (CP203): inactive | Potency (CP211): inactive

Nc1nnc(-c2cccc(Cl)c2Cl)c(N)n1
Z-AUC [1]: -0.438 (inactive) | Z-AUC [1, 4]: 0.568 | Z-AUC ([1]; measured here: PEO4 Z-AUC): 0.453 | activity, negative = inhibition [2, 5]: -17% (inactive) | activity, negative = inhibition [2, 6]: -20% (inactive) | Potency (3D7): inactive | Potency (7G8): inactive | Potency (AA1029): inactive | Potency (AS120): inactive | Potency (ATS189): inactive | Potency (ATS95): inactive | Potency (C2A): inactive | Potency (CP185): inactive | Potency (CP191): inactive | Potency (CP192): inactive | Potency (CP194): inactive | Potency (CP201): inactive | Potency (CP211): inactive

CC12CC3CC(C)(C1)CC(N)(C3)C2
Z-AUC [1]: 1.05 (inactive) | Z-AUC [1, 4]: 0.978 | Z-AUC ([1]; measured here: PEO4 Z-AUC): 0.935 | activity, negative = inhibition [2, 5]: 13.9% (inactive) | activity, negative = inhibition [2, 6]: 1.67% (inactive) | Potency (3D7): inactive | Potency (7G8): 8.91 µM (active) | Potency (AA1029): 10 µM (active) | Potency (AS120): inactive | Potency (ATS189): inactive | Potency (C2A): inactive | Potency (CP185): inactive | Potency (CP191): inactive | Potency (CP192): inactive | Potency (CP194): inactive | Potency (CP201): inactive | Potency (CP203): inactive | Potency (CP211): inactive

CC(C)NCC(O)COc1ccc(CCOCC2CC2)cc1 (centres undefined)
Z-AUC [1]: 1.3 (inactive) | Z-AUC [1, 4]: 0.99 | Z-AUC ([1]; measured here: PEO4 Z-AUC): 1.01 | activity, negative = inhibition [2, 5]: 13.9% (inactive) | activity, negative = inhibition [2, 6]: -3.18% (inactive) | Potency (3D7): inactive | Potency (7G8): 11.2 µM (active) | Potency (AA1029): inactive | Potency (AS120): inactive | Potency (ATS95): inactive | Potency (C2A): inactive | Potency (CP185): inactive | Potency (CP192): inactive | Potency (CP194): inactive | Potency (CP201): inactive | Potency (CP211): inactive

Nc1nc2c(ncn2COC(CO)CO)c(=O)[nH]1
Z-AUC [1]: 1.34 (inactive) | Z-AUC [1, 4]: 1.36 | Z-AUC ([1]; measured here: PEO4 Z-AUC): 1.37 | activity, negative = inhibition [2, 10]: -0.332% (inactive) | activity, negative = inhibition [2, 11]: 8.95% (inactive) | Potency (3D7): inactive | Potency (7G8): inactive | Potency (AA1029): inactive | Potency (AS120): inactive | Potency (ATS189): inactive | Potency (ATS95): inactive | Potency (C2A): inactive | Potency (CP185): inactive | Potency (CP191): inactive | Potency (CP192): inactive | Potency (CP194): inactive | Potency (CP201): inactive | Potency (CP203): inactive | Potency (CP211): inactive

COc1ccc(CCN(C)CCCC(C#N)(c2ccc(OC)c(OC)c2)C(C)C)cc1OC (centres undefined)
Z-AUC [1]: 0.76 (inactive) | Z-AUC [1, 4]: 0.721 | Z-AUC ([1]; measured here: PEO4 Z-AUC): 1.08 | z-score [3, 7]: 0.794 | z-score [3, 8]: 0.393 | z-score [3, 9]: 0.327 | activity, negative = inhibition [2, 5]: 7.01% (inactive) | activity, negative = inhibition [2, 6]: 8.01% (inactive) | Potency (3D7): inactive | Potency (AS120): inactive | Potency (ATS189): inactive | Potency (ATS95): inactive | Potency (C2A): inactive | Potency (CP185): inactive | Potency (CP191): inactive | Potency (CP192): inactive | Potency (CP201): inactive

O=C1N(c2ccccc2)c2ccccc2C1(Cc1ccncc1)Cc1ccncc1
Z-AUC [1]: -0.0273 (inactive) | Z-AUC [1, 4]: 0.843 | Z-AUC ([1]; measured here: PEO4 Z-AUC): 0.797 | activity, negative = inhibition [2, 5]: 1.98% (inactive) | activity, negative = inhibition [2, 6]: -9.11% (inactive) | Potency (3D7): inactive | Potency (7G8): 8.91 µM (active) | Potency (AA1029): inactive | Potency (AS120): inactive | Potency (ATS189): inactive | Potency (ATS95): inactive | Potency (C2A): inactive | Potency (CP185): inactive | Potency (CP191): inactive | Potency (CP192): inactive | Potency (CP194): inactive | Potency (CP201): inactive | Potency (CP211): inactive

CN1C(C(=O)Nc2ccccn2)=C(O)c2ccccc2S1(=O)=O
Z-AUC [1]: 0.47 (inactive) | Z-AUC [1, 4]: 0.178 | Z-AUC ([1]; measured here: PEO4 Z-AUC): 0.354 | activity, negative = inhibition [2, 10]: -3.72% (inactive) | activity, negative = inhibition [2, 11]: -0.0614% (inactive) | Potency (3D7): inactive | Potency (7G8): inactive | Potency (AA1029): inactive | Potency (AS120): inactive | Potency (ATS189): inactive | Potency (ATS95): inactive | Potency (C2A): inactive | Potency (CP185): inactive | Potency (CP191): inactive | Potency (CP192): inactive | Potency (CP194): inactive | Potency (CP201): inactive | Potency (CP211): inactive

COc1ccccc1N1CCN(CC(O)COc2cccc3ccccc23)CC1 (centres undefined)
Z-AUC [1]: -0.153 (inactive) | Z-AUC [1, 4]: 0.273 | Z-AUC ([1]; measured here: PEO4 Z-AUC): 0.504 | z-score [3, 7]: 0.719 | z-score [3, 8]: 0.448 | z-score [3, 9]: -1.51 | activity, negative = inhibition [2, 5]: -3.66% (inactive) | activity, negative = inhibition [2, 6]: -18.8% (inactive) | Potency (3D7): inactive | Potency (7G8): 11.2 µM (active) | Potency (AA1029): inactive | Potency (AS120): inactive | Potency (ATS189): inactive | Potency (ATS95): inactive | Potency (C2A): inactive | Potency (CP185): inactive | Potency (CP191): inactive | Potency (CP192): inactive | Potency (CP194): inactive | Potency (CP201): inactive | Potency (CP211): inactive
